Assay results: PubChem BioAssay (EPA / NIEHS)
Inconclusive results are not listed. The source made the active and inactive calls. Rule for the calls, unless noted: active = hit-call score of the fitted dose curve at least 0.9, where 1 is the maximum; inactive = score below 0.9.

Key:
[1] = biological target: Cellular tumor antigen p53 (Homo sapiens) (UniProt P04637); assay: TOX21_p53_BLA_p2_ratio: Tox21 HCT-116 p53 Agonism Beta-lactamase Assay, Ratio, Phase 2 (AID 2283592; active = hit-call score of the fitted dose curve at least 0.9, where 1 is the maximum)
Outline: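 An inducible beta-lactamase reporter in HCT116 cells signals p53 pathway activation. After 16 h chemical exposure at 37C, cells load CCF4-AM substrate for 2 h at room temperature; activity is the cleaved/uncleaved emission ratio relative to DMSO.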

[2] = TOX21_p53_BLA_p3_viability: Viability Assessment in the Tox21 HCT-116 p53 Agonism Beta-lactamase Assay, Phase 3 (AID 2283593; active = hit-call score of the fitted dose curve at least 0.9, where 1 is the maximum;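 note: cells exposed to compound for 16 h before reading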)
Outline: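 Cellular ATP was quantified by CellTiter-Glo luminescence, read after 30 min at room temperature. Beforehand, HCT116 cells (4000/well) received compound 5 h post-seeding, 217-fold diluted from DMSO, then incubated 16 h at 37C.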

[3] = biological target: Cellular tumor antigen p53 (Homo sapiens) (UniProt P04637); assay: TOX21_p53_BLA_p3_ratio: Tox21 HCT-116 p53 Agonism Beta-lactamase Assay, Ratio, Phase 3 (AID 2283596; active = hit-call score of the fitted dose curve at least 0.9, where 1 is the maximum)
Outline: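 HCT116 p53-bla cells (4000/well) given compound in DMSO (217-fold dilution) after 5 h, incubated 16 h at 37C. CCF4-AM substrate 2 h at room temperature; 460/530 nm emission ratio, gain fitted against DMSO.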

[4] = TOX21_p53_BLA_p4_viability: Viability Assessment in the Tox21 HCT-116 p53 Agonism Beta-lactamase Assay, Phase 4 (AID 2283597; active = hit-call score of the fitted dose curve at least 0.9, where 1 is the maximum;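 note: hits lower the luminescence signal meaning cytotoxicity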)
Outline: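 Compound exposure of HCT116 cells lasts 16 h at 37C, 5% CO2, with DMSO stocks diluted 217-fold. Cellular ATP is then quantified by CellTiter-Glo luminescence after 30 min at room temperature.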

[5] = biological target: Cellular tumor antigen p53 (Homo sapiens) (UniProt P04637); assay: TOX21_p53_BLA_p5_ratio: Tox21 HCT-116 p53 Agonism Beta-lactamase Assay, Ratio, Phase 5 (AID 2283599; active = hit-call score of the fitted dose curve at least 0.9, where 1 is the maximum)
Outline: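 Beta-lactamase reporter ratio (blue 460 nm over green 530 nm, 405 nm excitation) after 2 h CCF4-AM loading, in HCT-116 cells exposed 16 h at 37 C to compounds pinned at 217-fold dilution. Increases relative to DMSO baseline scored.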

[6] = TOX21_p53_BLA_p5_viability: Viability Assessment in the Tox21 HCT-116 p53 Agonism Beta-lactamase Assay, Phase 5 (AID 2283600; active = hit-call score of the fitted dose curve at least 0.9, where 1 is the maximum)
Outline: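 Counter-readout for cytotoxicity: ATP-dependent luminescence from CellTiter-Glo, read in the beta-lactamase wells after 30 min at RT, following a 16 h compound exposure at 37C.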

[7] = biological target: Cellular tumor antigen p53 (Homo sapiens) (UniProt P04637); assay: TOX21_p53_BLA_p4_ratio: Tox21 HCT-116 p53 Agonism Beta-lactamase Assay, Ratio, Phase 4 (AID 2283601; active = hit-call score of the fitted dose curve at least 0.9, where 1 is the maximum)
Outline: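 Signal is the blue/green (460nm/530nm) ratio of cleaved versus uncleaved CCF4-AM substrate, read after 2 h substrate loading. Cells were HCT116 carrying the p53-responsive beta-lactamase reporter, dosed 16 h at 37C, 5% CO2; CellTiter-Glo measured in parallel.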

[8] = CCTE_Shafer_MEA_acute_firing_rate_mean: CCTE's Neural Acute Assay for Mean Firing Rate, Shafer Lab (AID 2284009);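 note: analyzed for loss of signal so actives lower firing rate relative to DMSO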
Outline: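 Percent change in well-mean firing rate was derived from extracellular spikes detected at 8x rms noise (300-5000 Hz band-pass) before and after a 40-min compound exposure. Cultures were primary rat cortical neurons, tested at 0.03-40 uM.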

[9] = CCTE_Shafer_MEA_acute_burst_number: CCTE's Neural Acute Assay for Single-Electrode Bursts, Shafer Lab (AID 2284013)
Outline: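 Spontaneous network activity of primary rat cortical neurons was recorded extracellularly on microelectrode arrays at 37 C, with 40-min periods before and during exposure to 0.03-40 uM compound on DIV 13 or 15.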

[10] = CCTE_Shafer_MEA_acute_burst_duration_mean: CCTE's Neural Acute Assay for Mean Burst Duration, Shafer Lab (AID 2284014);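 note: hits are decreases in mean burst duration relative to DMSO controls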
Outline: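 Read-out is the per-well percent change in mean burst duration (first to last spike within a single-electrode burst) between 40-min recordings before and after compound. Cultures were primary rat cortical neurons on MEAs, dosed at 0.03-40 uM on DIV 13 or 15.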

[11] = CCTE_Shafer_MEA_acute_per_burst_spike_number_mean: CCTE's Neural Acute Assay for Average Number of Spikes Per Burst, Shafer Lab (AID 2284015);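 note: hits are decreases in mean spikes per burst versus baseline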
Outline: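 Rat primary cortical neurons on 48-well MEAs (DIV 13 or 15) were treated with 0.03-40 uM compound at 37 C. Mean spikes per burst over 40 min were recorded before and after exposure and expressed as percent change from baseline, relative to DMSO.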

[12] = CCTE_Shafer_MEA_acute_interburst_interval_mean: CCTE's Neural Acute Assay for Mean Interburst Interval, Shafer Lab (AID 2284016);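 note: percent change of mean interburst interval versus each well's own pre-dose baseline; curves fitted for decrease in interburst interval relative to DMSO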
Outline: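 Rat primary cortical neurons on 48-well MEAs at DIV 13 or 15 were exposed acutely to 0.03-40 uM. Spikes detected at 8x rms noise, 37 C. Mean interburst interval from 40 min recordings expressed as percent change from 40 min pre-treatment baseline.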

[13] = CCTE_Shafer_MEA_acute_burst_percentage_mean: CCTE's Neural Acute Assay for Percentage of Spikes in a Burst, Shafer Lab (AID 2284017);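 note: curve fitted for loss of signal so potency reflects decreased burst percentage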
Outline: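 Primary rat cortical neurons on 48-well MEA plates, treated on DIV 13 or 15 at 0.03-40 uM. Spikes detected at 8x rms noise at 37C; percent change from 40-min baseline to 40-min post-dose recording, fitted versus DMSO.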

[14] = CCTE_Shafer_MEA_acute_burst_percentage_std: CCTE's Neural Acute Assay for Standard Deviation of Burst Percentage, Shafer Lab (AID 2284018);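 note: fitted in the negative direction so actives lower burst percentage SD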
Outline: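 Value is percent change from baseline in the across-electrode SD of spikes-in-bursts percentage, wells with >/= 10 active electrodes. Acute 40-min exposure to 0.03-40 uM on DIV 13 or 15 rat cortical cultures, recorded at 37 C after 40-min baseline.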

[15] = CCTE_Shafer_MEA_acute_per_network_burst_spike_number_mean: CCTE's Neural Acute Assay for Average Number of Spikes in a Network Burst, Shafer Lab (AID 2284019)
Outline: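 Read-out is mean spike count per network burst, taken as percent change between a 40-min pre-exposure and a 40-min post-exposure recording per well. Rat primary cortical neurons on MEAs at 37 C, DIV 13 or 15; compounds at 0.03-40 uM.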

[16] = CCTE_Shafer_MEA_acute_per_network_burst_spike_number_std: CCTE's Neural Acute Assay for Standard Deviation of Number of Spikes in a Network Burst, Shafer Lab (AID 2284020);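 note: fitted for decrease in spike-number SD versus DMSO so actives lower it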
Outline: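 Spontaneous network activity of primary rat cortical neurons is recorded extracellularly before and after a 40-min compound exposure (0.03-40 uM) at 37 C. The endpoint is the well's percent change in burst spike-number SD.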

[17] = CCTE_Shafer_MEA_acute_per_network_burst_electrodes_number_mean: CCTE's Neural Acute Assay for Mean Number of Electrodes in a Network Burst, Shafer Lab (AID 2284021);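 note: curves fitted for decreases only so hits reduce electrodes per burst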
Outline: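 Cultures of rat cortex neurons were exposed on DIV 13 or 15 to compounds at 0.03-40 uM in at least three wells each. Activity over 40 min before and 40 min after exposure at 37 C gave the percent change in electrodes per network burst.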

[18] = CCTE_Shafer_MEA_acute_network_burst_percentage: CCTE's Neural Acute Assay for Percentage of Network Bursts, Shafer Lab (AID 2284022);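 note: curves fitted for loss so actives lower network burst percentage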
Outline: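 Cortical neurons from rat were grown over microelectrode arrays and used on day 13 or 15 in vitro. Wells with at least 10 active electrodes received test chemical at 0.03-40 uM. Activity during 40 min of exposure was compared with the preceding 40-min baseline.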

[19] = CCTE_Shafer_MEA_acute_cross_correlation_area: CCTE's Neural Acute Assay for Area of Cross Correlation, Shafer Lab (AID 2284024);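 note: area under pooled inter-electrode spike cross-correlation near zero lag as percent change from own baseline; curves fitted for loss of cross-correlation area so actives lower synchrony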
Outline: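 Acute exposure of mature rat cortical networks (day 13 or 15 post-plating) to 0.03-40 uM compound. Spontaneous spiking on MEA, 40 min pre- and post-dose at 37 C.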

[20] = CCTE_Shafer_MEA_acute_cross_correlation_HWHM: CCTE's Neural Acute Assay for Cross Correlation at Half Width at Half Maximum, Shafer Lab (AID 2284026);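 note: percent change per well from pre-dose baseline in spike cross-correlogram half width; hits are a decrease in cross-correlogram half width relative to DMSO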
Outline: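 Primary cortex (rat), MEA, DIV 13/15; compound 0.03-40 uM; 40 min pre + 40 min post at 37 C; spike threshold 8x rms; wells need ≥10 active electrodes; endpoint = % change in cross-correlogram HWHM vs baseline, DMSO negative control.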

[21] = CCTE_Shafer_MEA_acute_synchrony_index: CCTE's Neural Acute Assay for Synchrony, Shafer Lab (AID 2284027);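 note: fitted for loss of signal so actives lower synchrony relative to DMSO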
Outline: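 Readout is percent change in the unitless network synchrony index (0 low, 1 high) between a 40-min baseline and a 40-min recording in compound. Cultures were primary rat cortical neurons on MEAs, treated at 0.03-40 uM on DIV 13 or 15.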

[22] = CCTE_Shafer_MEA_dev_firing_rate_mean: CCTE's Neural Network Formation Assay for Mean Firing Rate, Shafer Lab (AID 2284031)
Outline: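 Rat primary cortical neurons were seeded on multielectrode arrays and treated from plating through day 12, with redosing at each feed. Spontaneous spiking was recorded four times; mean firing rate AUC was fitted downward against DMSO.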

[23] = CCTE_Shafer_MEA_dev_active_electrodes_number: CCTE's Neural Network Formation Assay for Number of Active Electrodes, Shafer Lab (AID 2284040; active = hit-call score of the fitted dose curve at least 0.9, where 1 is the maximum;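 note: potency for loss of active electrodes versus DMSO so lower counts are hits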)
Outline: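 Primary rat cortical neurons on 16-electrode MEA wells, exposed from day 0 through day 12 with compound renewed at DIV 5 and 9 feeds. Active electrodes (mean firing ≥5 spikes/min) counted at DIV 5, 7, 9, 12; trapezoidal AUC across days, loss-of-signal versus DMSO.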

[24] = CCTE_Shafer_MEA_dev_burst_rate: CCTE's Neural Network Formation Assay for Burst Rate, Shafer Lab (AID 2284042)
Outline: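 Primary rat cortical neurons on PEI-coated 48-well MEA plates (laminin added with cells at plating) (16 electrodes/well), exposed from plating to day 12, dosing renewed at DIV 5 and 9. Burst rate averaged over active electrodes, recorded DIV 5, 7, 9, 12, summarized as AUC; loss versus DMSO.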

[25] = CCTE_Shafer_MEA_dev_bursting_electrodes_number: CCTE's Neural Network Formation Assay for Number of Bursting Electrodes, Shafer Lab (AID 2284043; active = hit-call score of the fitted dose curve at least 0.9, where 1 is the maximum;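 note: potency is for loss of bursting electrodes relative to DMSO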)
Outline: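 Read-out is the per-well number of electrodes bursting at least once every 2 minutes, recorded on days 5, 7, 9 and 12 and collapsed by trapezoidal area under the curve. Cultures were primary rat cortical neurons on MEA plates, treated continuously from plating.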

Measured: AC50

Sequence of Cellular tumor antigen p53 (Homo sapiens) (P04637 whole entry, looked up): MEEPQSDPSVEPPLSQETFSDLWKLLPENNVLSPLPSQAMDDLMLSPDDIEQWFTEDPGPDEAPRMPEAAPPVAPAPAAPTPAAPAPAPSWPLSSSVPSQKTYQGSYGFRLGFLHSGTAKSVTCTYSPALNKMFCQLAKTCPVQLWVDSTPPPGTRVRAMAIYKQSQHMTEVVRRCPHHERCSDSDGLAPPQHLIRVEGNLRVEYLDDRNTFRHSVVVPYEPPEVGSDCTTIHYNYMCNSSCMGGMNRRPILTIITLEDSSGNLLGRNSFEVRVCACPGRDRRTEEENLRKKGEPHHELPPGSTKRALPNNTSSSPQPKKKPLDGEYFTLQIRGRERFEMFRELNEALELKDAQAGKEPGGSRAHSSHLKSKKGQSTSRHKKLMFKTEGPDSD

CC1(C)[C@H](C=C(Cl)Cl)[C@@H]1C(=O)O[C@@H](C#N)c1cccc(Oc2ccccc2)c1
active: [11] 2.61 µM | [12] 1.12 µM | [13] 2.24 µM | [16] 682 nM | [17] 1.23 µM | [18] 2.98 µM | [19] 170 nM | [20] 15 µM | [21] 1.39 µM | [23] 15 µM | [25] 8.64 µM
inactive: all other assays above
